Screening results as filed in PubChem.
The full list was thinned out, with hits kept by preference.
nsP2pro inh: Primary qHTS for inhibitors of NSP2Pro chikungunya virus (CHIKV). FRET peptide cleavage, nsP2pro, fluorescence 1 h. Potency, µM (doses to about 24.9 µM), for inactives: at the top dose activity change, negative = inhibition, hits mostly inhibitors. 1.1% of 31,000 active. AID 1964107, 2024; also: nearly all actives have a fitted effect of over 60% in size
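Purified recombinant nsP2pro (150 nM final) in 10 mM Tris-HCl pH 8.0 with 0.01% Tween 20 was preincubated 15 min at room temperature with compound (7 concentrations, up to 25 uM). FRET peptide 2 substrate (2.5 uM final) was then added; fluorescence was read after 1 h.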
nsP2 cell sec: Secondary cell base assay for inhibitors of NSP2Pro Chikungunya virus (CHIKV); shares compounds with nsP2pro inh; cell-based CHIKV nsP2 protease reporter assay; Potency, µM (series often up to 51.1 µM), without a hit: at the top dose activity change, negative = inhibition, usual class: inhibitors; 10% of 450 active; also: nearly all actives have a fitted effect of over 70% in size
CHIKV NSP2 FL: Selectivity profile for inhibitors of NSP2Pro chikungunya virus (CHIKV): Full length NSP2 enzyme counterscreen (CHIKV-NSP2). shares compounds with nsP2pro inh. Full-length CHIKV NSP2 protease enzymatic counterscreen. Potency, µM (doses to about 50.7 µM), without a hit: top-dose activity change, negative = inhibition, usual class: inhibitors. 39% of 410 active. AID 1964101, 2024; also: nearly all actives have a fitted effect of over 65% in size
Furin counter: Selectivity profile for inhibitors of NSP2Pro chikungunya virus (CHIKV): Human furin counterscreen; shares compounds with nsP2pro inh; Recombinant human furin enzymatic counterscreen, fluorogenic substrate; Potency, µM (doses to about 50.6 µM), inactives show top-dose activity change, negative = inhibition, usual class: inhibitors; 6% of 410 active; AID 1964102, 2024
NS23 peptide cs: Selectivity profile for inhibitors of NSP2Pro chikungunya virus (CHIKV): Endogenous NS2/3 peptide Counterscreen; AID 1964103, 2024; Potency, µM (top dose mostly 51 µM), for the others: top-dose activity change, negative = inhibition, most hits filed as inhibitors; 34% of 410 active; Purified CHIKV nsP2 protease, endogenous NS2/3 peptide cleavage; shares compounds with nsP2pro inh; also: nearly all actives have a fitted effect of over 55% in size
Papain counter: Selectivity profile for inhibitors of NSP2Pro chikungunya virus (CHIKV): Papain Counterscreen. 5% of 410 active. Potency, µM (top dose mostly 51 µM), inactives show at the highest dose activity change, negative = inhibition, hits mostly inhibitors. shares compounds with nsP2pro inh. purified papain protease activity, enzymatic inhibition
Target sequence (P00784 whole entry, looked up): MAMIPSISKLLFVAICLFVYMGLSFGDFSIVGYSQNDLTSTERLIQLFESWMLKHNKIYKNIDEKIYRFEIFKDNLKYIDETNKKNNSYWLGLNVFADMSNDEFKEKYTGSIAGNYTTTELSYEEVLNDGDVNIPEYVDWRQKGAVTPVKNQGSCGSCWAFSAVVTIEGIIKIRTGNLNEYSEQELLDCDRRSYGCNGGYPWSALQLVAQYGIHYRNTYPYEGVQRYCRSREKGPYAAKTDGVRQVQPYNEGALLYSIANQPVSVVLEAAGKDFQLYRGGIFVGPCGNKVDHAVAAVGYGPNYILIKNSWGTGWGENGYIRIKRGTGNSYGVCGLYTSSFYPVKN
nsP2pro conf qHTS: Confirmatory qHTS for inhibitors of NSP2Pro chikungunya virus (CHIKV) | Potency, µM (doses to about 25.5 µM), inactives show top-dose activity change, negative = inhibition, hits mostly inhibitors | CHIKV nsP2 protease enzymatic activity, qHTS | 43% of 410 active | shares compounds with nsP2pro inh; also: nearly all actives have a fitted effect of over 75% in size
HCV NS3 counter: Selectivity profile for inhibitors of NSP2Pro chikungunya virus (CHIKV): NS34A-HCV Counterscreen | shares compounds with nsP2pro inh | HCV NS3/4A protease biochemical counterscreen | Potency, µM (titrated, usually from 50.9 µM), usual class: inhibitors | 20% of 410 active; also: nearly all actives have a fitted effect of over 55% in size
* hit, by the source's call; i = inactive; ? = inconclusive; . = no result shown; ! = a repeat was not active; [ ] = dose if it differs, or a comment. Calls follow the shape of the full dose curve. % is scaled to controls: 0 for no effect and ±100 for the full control effect; potency is read from the fitted curve at half-maximal effect.

SMILES	nsP2pro inh	others
Cc1cc(C)nc(NC(=C(C#N)C#N)N2CCN(c3cccc(C(F)(F)F)c3)CC2)c1	-12%
O=C1c2c(O)cccc2Cc2cccc(O)c21	26%
CCN1CCCN(S(=O)(=O)c2cccs2)CC12CCOCC2	5%
NCCCC(=O)N1CCC2(CC1)CN(C(=O)c1ccc(Cl)cc1)CCO2	-18%
C=C[C@@]1(C)C=C2C(=O)C(O)=C3[C@](C)(C(=O)O)CC[C@@H]4C[C@]34[C@]2(O)C(=O)C1	-26%
CCOC(=O)c1cnc(N2CC3CCC(C2)N3CC(F)(F)F)s1	-9%
CN(Cc1ccccc1)C(=O)c1ccc(S(=O)(=O)Nc2ccccc2)cc1	-1%
CCn1ccnc1CNC(=O)c1cc(OC)ccc1OC1CCN(C(=O)C2CC2)CC1	i
COC(=O)c1c(NC(=O)C(C)N2C(=O)c3ccccc3C2=O)sc2c1C(C(=O)OC)CC2 (stereo unspecified)	?	nsP2 cell sec=?;CHIKV NSP2 FL=?;Furin counter=-9%;NS23 peptide cs=5.8µM*;Papain counter=-9%;nsP2pro conf qHTS=3.6µM*;HCV NS3 counter=i
O=C(Nc1cccc(Cc2ccccc2)n1)c1ccc(-c2cccc([N+](=O)[O-])c2)o1	10µM*	nsP2 cell sec=48%;CHIKV NSP2 FL=?;Furin counter=0%;NS23 peptide cs=-14%;Papain counter=-10%;nsP2pro conf qHTS=?;HCV NS3 counter=i
O=C(c1ccc2ccccc2n1)N1C[C@@H](CO)[C@H](c2ccncc2)C1	i
CCOC(=O)C1=CN(CC(=O)Nc2ccccc2C(F)(F)F)S(=O)(=O)N=C1C	-7%
Cn1nnnc1SCC1=C(C(=O)O)N2C(=O)[C@H](NC(=O)C(O)c3ccccc3)C2SC1 (stereo partly specified)	-19%
O=C1COCC2(CN(CCC(F)(F)F)C2)CN1Cc1cccc(OC(F)(F)F)c1	-5%[39.2 µM]
Cc1noc(C)c1[S+](=O)([O-])N(C)Cc1ccc(-c2ccccc2)cc1	-3%
COc1ccc(CNC(=O)c2nc(SCc3ccccc3F)ncc2Cl)cc1	-19%
COC(=O)c1c(NC(=O)CCCOc2ccc(C(C)(C)C)cc2)sc2c1CCC(C)C2 (stereo unspecified)	30%
CCCCCCCCCC(=O)O	-16%
O=C(CC1C(=O)OCCN1Cc1ccccc1)Nc1cccc(C(F)(F)F)c1 (stereo unspecified)	-16%
Cc1ccc(-c2ccc(C(C)Nc3nc(-c4ccccc4C(C)C)ncc3C)cc2)cn1 (stereo unspecified)	i
CC(C)c1nn2c(=O)cc(COC(=O)c3ccc4c(c3)OCO4)nc2s1	-29%
CCc1cc(C(=O)N2CCN(c3ccccc3)CC2)no1	-2%
Cc1ccc(C)c(-c2cc(C(F)(F)F)nn2-c2ccc(S(N)(=O)=O)cc2)c1	8%
c1c2c(cc3c1OCO3)-c1cc3ccc4c(c3c[n+]1CC2)OCO4	?	nsP2 cell sec=-6%;CHIKV NSP2 FL=?;Furin counter=4.1µM*;NS23 peptide cs=?;Papain counter=-22%;nsP2pro conf qHTS=?;HCV NS3 counter=i
CC(=O)O[C@H]1C[C@]2(O)[C@@H]3CC[C@@H]4C[C@@H](O)CC[C@]4(C)[C@H]3CC[C@]2(C)[C@H]1c1ccc(=O)oc1	5%
SMILES	nsP2pro inh	others
COc1ccccc1/C=C/C(=O)NCCc1nc2ccccc2n1CCOc1ccc(C)cc1	0%
COc1cccc(Nc2ncnn3ccc(CN4CC[C@@H](N)[C@H](O)C4)c23)c1	39%
CCCCCS(=O)(=O)c1oc(-c2cccs2)nc1S(=O)(=O)c1ccc(C)cc1	-16%
Cc1ccccc1CSc1ncc(Cl)c(C(=O)NCc2ccccc2)n1	67%
OCC1(Cc2ccccc2F)CCCN(c2nnnn2-c2ccccc2)C1 (stereo unspecified)	i
COc1ccc2c(c1O)OC(C)(C)c1c-2ccc2c1C(=O)N(c1ccc(C(=O)c3ccccc3)cc1)C2=O	47%
Cc1nc(CNc2ncnc3ccc(-c4sc(C)nc4C)cc23)cs1	-1%
Cc1ccc(-n2nc(C)c([C@@H]3C=C[C@@H](NCc4ccc(F)cc4)C3)c2C)cc1Cl	20%[39.2 µM]
C=C[C@](C)(CC/C=C(\C)C(=O)O)O[C@@H]1OC[C@H](O)[C@H](O)[C@H]1O	175%
CS(=O)(=O)c1ccc([C@@H](C[C@H]2CCC(=O)C2)C(=O)Nc2cnccn2)cc1Cl	10%
O=C(CCN1CCN(C(=O)OCc2cc(Cl)cc(Cl)c2)CC1)c1ccc2[nH]c(=O)oc2c1	0.99µM*!	nsP2 cell sec=-2%;CHIKV NSP2 FL=16µM*;Furin counter=-3%;NS23 peptide cs=?;Papain counter=-21%;nsP2pro conf qHTS=6.3µM*;HCV NS3 counter=i
Cc1ccc(-c2cn3c(n2)N(S(C)(=O)=O)CCC3)cc1	i
CN1CCC(c2cn(C)c3ccc(OS(=O)(=O)c4c(F)cccc4F)cc23)CC1	105%
O=C(O)CCc1ccc(-c2cccs2)n1CC(=O)Nc1ccccc1C(F)(F)F	10%	nsP2 cell sec=-7%;CHIKV NSP2 FL=-23%;Furin counter=-16%;NS23 peptide cs=-30%;Papain counter=-16%;nsP2pro conf qHTS=?;HCV NS3 counter=i
O=C1Nc2ccccc2/C1=C/c1cccc(C(=O)O)c1	i
Nc1ccccc1	0%
COc1cc2c(cc1OCC1CC1)NC(=O)C21CCN(c2nccs2)CC1	16%[39.2 µM]
